Results on 7 compounds are retold here after PubChem BioAssay (NCI).

Test systems include DU-145 prostate; K-562 leukemia; MALME-3M melanoma; MDA-MB-231 breast; RXF 393 renal; SF-268 CNS; SF-295 CNS; SF-539 CNS; UACC-257 melanoma; M14 melanoma; HCT-15 colon; HT29 colon; SNB-75 CNS; SNB-19 CNS; U251 CNS; PC-3 prostate; SK-MEL-5 melanoma; UACC-62 melanoma; LOX IMVI melanoma; SK-MEL-28 melanoma.
What all share (test): NCI-60 one-dose screen, 48 h (100 = growth as untreated, 0 = no growth, -100 = all killed)
Common to all, as to conditions: 10 µM unless noted

This is part of a sample that, as a whole, favours compounds with a hit. Of some 83,000 tested, about 20% had one in any assay.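 Activity criterion: percent growth below 10, measured after cells in 96-well plates were exposed to a single compound concentration for 48 hours.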 Values without a mark were called inactive. Calls of active or inactive are those of the source.

Take `CCN(CC)CCCC(C)Nc1c(-c2ccccc2)cnc2cc(Cl)ccc12` (stereo not given): the growth in the assay with DU-145 prostate is 87.5%; in the assay with K-562 leukemia it was 13.3%; in the assay with MALME-3M melanoma it was -6.83% (active); in the assay with MDA-MB-231 breast, 63.1%; in the assay on RXF 393 renal, 63.4%; in the assay on SF-268 CNS, 77.7%. Also, the growth with SF-295 CNS was 86.5%; with SF-539 CNS it was 83.2%; in the assay with UACC-257 melanoma it was -26.6% (active); in the assay on M14 melanoma, -95.7% (active); in the assay with HCT-15 colon, 29.5%; with HT29 colon, -33.5% (active). Also, the growth with SNB-75 CNS is 132%; in the assay with SNB-19 CNS, 101%; with U251 CNS, 58.1%; in the assay on PC-3 prostate, 64.5%; with SK-MEL-5 melanoma it was 55.3%; in the assay with UACC-62 melanoma, 97.2%. Besides, the growth was 19.2% in the assay on LOX IMVI melanoma and 15.3% with SK-MEL-28 melanoma.
Regarding `CN(C)c1nc(-c2cccs2)n2nc(-c3ccc(Cl)cc3)cc2n1`, the growth in the assay on DU-145 prostate was 72.2%; with K-562 leukemia it was 73.7%; in the assay with MALME-3M melanoma, 57.6%; with MDA-MB-231 breast, 19.3%; with RXF 393 renal, 13.3%; in the assay on SF-268 CNS it was 55%. Moreover, the growth with SF-295 CNS was -5.01% (active); in the assay on SF-539 CNS it was 47.5%; in the assay on UACC-257 melanoma, 79.6%; with M14 melanoma it was 61.4%; in the assay on HCT-15 colon it was 92%; with HT29 colon, 33.2%. The growth is -50.4% (active) in the assay on SNB-75 CNS; 21.1% in the assay on SNB-19 CNS; 7.58% (active) with U251 CNS; 47.1% in the assay with PC-3 prostate; 64.2% in the assay with SK-MEL-5 melanoma; 70.7% in the assay on UACC-62 melanoma. Also, the growth in the assay with LOX IMVI melanoma was 26.5%; in the assay with SK-MEL-28 melanoma, 79.2%.
For `COc1ccc(C(=O)OC2C(OC3C(O)COC(O[C@H]4C[C@H]5[C@@H]6CC=C7C[C@@H](O)CC[C@]7(C)[C@H]6CC[C@]5(C)[C@H]4[C@H](C)C(=O)CCC(C)C)C3OC(N)=O)OCC(O)C2O)cc1` (stereo not given in full), the growth in the assay with DU-145 prostate was 32.8%; with K-562 leukemia it was -45.4% (active); in the assay on MALME-3M melanoma, -34.3% (active); in the assay on MDA-MB-231 breast it was -5.1% (active); in the assay with RXF 393 renal it was -64.9% (active); in the assay with SF-268 CNS, -14.2% (active). Moreover, the growth is -67.2% (active) with SF-295 CNS; -80% (active) with SF-539 CNS; -63.6% (active) with UACC-257 melanoma; -78.6% (active) with M14 melanoma; 6.08% (active) in the assay with HCT-15 colon; 4.99% (active) in the assay with HT29 colon. For the same compound, the growth in the assay on SNB-75 CNS is -10% (active); in the assay on SNB-19 CNS, -28.2% (active); with U251 CNS, -53.3% (active); in the assay with PC-3 prostate, -28.1% (active); in the assay on SK-MEL-5 melanoma, -86.8% (active); in the assay on UACC-62 melanoma, -57.7% (active). The growth is -58.3% (active) in the assay with LOX IMVI melanoma and -59.1% (active) with SK-MEL-28 melanoma.
Regarding `COc1cnc2c(c1)C(=O)c1c-2n(CCCN2CCCC2)c(=O)c2cc(Cl)ccc12`, the growth in the assay on DU-145 prostate was 36%; in the assay with K-562 leukemia it was -72% (active); in the assay with MALME-3M melanoma it was 70.3%; in the assay with MDA-MB-231 breast, 62.4%; in the assay with RXF 393 renal, 30%; in the assay on SF-268 CNS, 39.2%. Besides, the growth was 23% in the assay with SF-295 CNS; 4.9% (active) with SF-539 CNS; 63.6% in the assay with UACC-257 melanoma; 37.3% in the assay with M14 melanoma; 39.4% in the assay with HCT-15 colon; -72.8% (active) in the assay on HT29 colon. The growth in the assay on SNB-75 CNS is 19.2%; in the assay with SNB-19 CNS, 28.7%; with U251 CNS, 20.1%; with PC-3 prostate, 20.4%; with SK-MEL-5 melanoma, 14.7%; in the assay on UACC-62 melanoma, 21.1%. Also, the results for the growth with LOX IMVI melanoma and with SK-MEL-28 melanoma were 12.5% and 85.1%, respectively.
On to `C[N+](C)(C)CC(=O)N/N=C\c1ccco1`, for which the growth in the assay with DU-145 prostate is 104%; with K-562 leukemia, 53.3%; in the assay with MALME-3M melanoma, 100%; in the assay on MDA-MB-231 breast it was 118%; in the assay with RXF 393 renal, 118%; in the assay on SF-268 CNS, 105%. Moreover, the growth with SF-295 CNS was 106%; in the assay with SF-539 CNS, 95.3%; in the assay on UACC-257 melanoma, 106%; in the assay with M14 melanoma it was 111%; in the assay with HCT-15 colon it was 102%; in the assay on HT29 colon, 92.6%. In addition, the growth with SNB-75 CNS is 83.2%; in the assay on SNB-19 CNS, 112%; with U251 CNS, 98.7%; in the assay with PC-3 prostate, 95.8%; in the assay on SK-MEL-5 melanoma, 101%; with UACC-62 melanoma, 101%. Moreover, the growth is 101% with LOX IMVI melanoma and 105% in the assay with SK-MEL-28 melanoma.
With `COc1cc(C2CC(c3ccc(Cl)cc3)=NN2C(C)=O)ccc1Oc1ccnc2cc(Cl)ccc12` (stereo not given), the growth in the assay on DU-145 prostate was 36.6%; in the assay on K-562 leukemia it was 65.3%; in the assay with MALME-3M melanoma, 53.9%; with MDA-MB-231 breast, 36.1%; with RXF 393 renal it was 46.1%; with SF-268 CNS, 57.5%. Besides, the growth was 18.3% with SF-295 CNS; 40.2% in the assay with SF-539 CNS; 68.5% with UACC-257 melanoma; 79.9% in the assay on M14 melanoma; 91.9% in the assay on HCT-15 colon; 28.2% in the assay with HT29 colon. The growth in the assay with SNB-75 CNS is 33.2%; in the assay on SNB-19 CNS, 70.7%; with U251 CNS, 43.8%; in the assay on PC-3 prostate it was 58.3%; with SK-MEL-5 melanoma it was 67.8%; in the assay on UACC-62 melanoma it was 60.5%. Also, the growth was 37.9% in the assay with LOX IMVI melanoma and 55.1% in the assay with SK-MEL-28 melanoma.
Turning to `CCOC(=O)c1cc(C(=O)OCC)c(C)nc1C`, the growth is 109% in the assay with DU-145 prostate; 91.4% in the assay on K-562 leukemia; 104% in the assay on MALME-3M melanoma; 107% in the assay on MDA-MB-231 breast; 117% in the assay on RXF 393 renal; 108% in the assay with SF-268 CNS. The growth was 107% in the assay on SF-295 CNS; 103% in the assay with SF-539 CNS; 107% in the assay with UACC-257 melanoma; 111% in the assay on M14 melanoma; 102% with HCT-15 colon; 104% with HT29 colon. For the same compound, the growth with SNB-75 CNS is 99%; in the assay with SNB-19 CNS, 103%; in the assay on U251 CNS it was 103%; with PC-3 prostate, 98.2%; in the assay on SK-MEL-5 melanoma, 107%; with UACC-62 melanoma, 103%. The values for the growth in the assay on LOX IMVI melanoma and in the assay on SK-MEL-28 melanoma were 107% and 112%, respectively.
